PglD inh = PglD (C. jejuni) enzyme inhibition. hit rate 0.098% among 360,000. purified PglD enzyme, DTNB colorimetric CoA detection. inhibition, % at 12.5 µM; in the data active = inhibition above about 16%, passing the limit was not always enough
SIRT5 inh = blocks human SIRT5 desuccinylation of peptide | Purified SirT5, succinyl-peptide AMC, trypsin-coupled fluorescence | hit rate 1.1% among 330,000 | Q9NXA8 | inhibition, % at 15 µM; in the data active = inhibition above about 15%
Target sequence (Q9NXA8 whole entry, looked up): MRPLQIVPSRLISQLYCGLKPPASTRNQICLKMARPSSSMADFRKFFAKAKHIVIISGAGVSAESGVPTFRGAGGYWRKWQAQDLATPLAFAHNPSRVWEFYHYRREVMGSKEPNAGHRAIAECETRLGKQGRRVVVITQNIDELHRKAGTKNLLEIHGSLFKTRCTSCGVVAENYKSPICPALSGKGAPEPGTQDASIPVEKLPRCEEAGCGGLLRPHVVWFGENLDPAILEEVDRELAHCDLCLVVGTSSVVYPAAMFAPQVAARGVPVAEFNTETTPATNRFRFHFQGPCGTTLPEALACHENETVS
FGF22 binding = shifts melting point of recombinant human FGF22 | activity (Tm shift, normalised), % at 9.99 µM | hit rate 1.5% among 340,000 | AID 651658 | Q9HCT0 | recombinant FGF22 thermal shift, SYPRO orange fluorescence; percent of sucrose octasulfate shift, DMSO zero;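 active = mean Tm shift, scaled 0 neutral to 100 positive control, at about 1.3% or above, every replicate too, limit read from the data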
Target sequence (Q9HCT0 whole entry, looked up): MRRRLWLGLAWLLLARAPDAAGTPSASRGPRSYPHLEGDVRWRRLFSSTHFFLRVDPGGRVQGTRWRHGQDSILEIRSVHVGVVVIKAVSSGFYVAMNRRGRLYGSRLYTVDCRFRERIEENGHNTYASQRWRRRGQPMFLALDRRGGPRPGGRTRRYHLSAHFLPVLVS
PvdQ inh = blocks Pseudomonas aeruginosa PvdQ acylase activity; purified PvdQ acylase, fluorescence plate reader; inhibition, % at 10 µM; hit rate 0.063% among 340,000; AID 488965; in the data active = inhibition above about 30%, passing the limit was not always enough;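 also: 0% = vehicle neutral wells and 100% = reference inhibitor wells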
dFosB act = activators of mouse delta FosB homodimer | activation, % at 25 µM | AID 493131 | hit rate 0.99% among 340,000 | P13346 | purified delta FosB, TAMRA-CDK5 oligo fluorescence polarization; percent of positive-control signal above neutral wells;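 active = mean activation above about 17%, with every replicate also reaching it, limit read from the data, passing the limit was not always enough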
CDK5 p35 inh = blocks human CDK5/p35 kinase activity | Q00535+Q15078 | Recombinant CDK5/p35, ADP-Glo luminescence, 60 min | inhibition, % at 10 µM | hit rate 0.01% among 330,000 | AID 488839;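 active = highest replicate inhibition of at least 50% and at least 75% of replicates reaching 50%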;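 also: plate controls were DMSO neutral control for no effect and GW8510 at 10 µM for full effect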
* = called active by the depositor; ? = inconclusive; . = no result given. This is a sample that favours compounds with a hit; in the whole collection about 2.8% have one here.

SMILES | PglD inh | SIRT5 inh | FGF22 binding | PvdQ inh | dFosB act | CDK5 p35 inh
C[C@@H]1CCCCO[C@H](CN(C)C(=O)Cc2ccccc2)[C@@H](C)CN([C@@H](C)CO)C(=O)c2cc(NS(=O)(=O)c3ccccc3)ccc2O1 | 2.0 | 8.2 | -0.9 | . | . | .
Nc1ccc2cc3[nH]c4cc(N)ccc4c3nc2c1 | . | . | -0.2 | -13.0 | 67.2* | 3.6
O=C(c1cccs1)N1CCN=C1SCc1ccccc1F | -2.8 | -3.1 | 43.2* | -9.0 | -10.6 | -0.3
CCC(=O)N1CC[C@H]2[C@H](CO)Nc3ccc(-c4ccc(C(=O)N(C)C)cc4)cc3[C@H]21 | -1.0 | 5.3 | -0.2 | . | . | .
COc1ccc(NC(=O)Nc2cccc3c2O[C@@H](CN(C)Cc2ccncc2)[C@H](C)CN([C@@H](C)CO)C3=O)cc1 | 9.0 | -4.5 | 0.0 | . | . | .
C[C@@H]1CN([C@H](C)CO)C(=O)c2cc(NC(=O)NC3CCCCC3)ccc2O[C@@H](C)CCCCO[C@@H]1CN(C)Cc1ccc(Cl)c(Cl)c1 | -4.8 | 23.9* | -1.4 | . | . | .
CN(C)c1ccc2nc3ccc(=[N+](C)C)cc-3sc2c1 | . | -4.8 | 0.1 | -1.8 | 40.0* | 9.1
COc1ccc(/C=C(\C#N)C(=O)OCC(=O)NCc2ccco2)cc1 | 2.1 | -1.0 | -0.2 | 8.2 | -14.0 | 1.5
O=C(Nc1cccc(F)c1)N1CC(=O)N2[C@H](C1)[C@H](c1ccc(Br)cc1)[C@@H]2CO | . | -3.9 | 1.0 | . | . | .
Cc1ccc(S(=O)(=O)N2C[C@H](O)COC[C@H]3O[C@@H](CC(=O)NCCN4CCCCC4)CC[C@@H]32)cc1 | 3.4 | -0.6 | -0.1 | . | . | .
C/C=C/c1cccc(-c2nc(C(=O)NC3CCC3)cc3c2[C@@H](CCO)N(S(=O)C(C)(C)C)C3)c1 (some centres not stated) | 3.9 | 22.4* | 0.2 | . | . | .
O=C(N[C@H]1CC[C@H](CCn2cc(C3(O)CCCC3)nn2)O[C@H]1CO)C1CCOCC1 | 1.7 | . | -0.1 | . | . | .
COc1ccc(-c2nc3scc(-c4ccc(OC)c(OC)c4)c3c(=O)o2)cc1 | -3.0 | . | . | -5.5 | 2.6 | -0.7
C/C=C/c1ccc2c(c1)O[C@@H](CN(C)CC1CCCC1)[C@H](C)CN([C@@H](C)CO)S2(=O)=O | 4.0 | 18.1* | 0.2 | . | . | .
NC(=NCCc1ccccc1)NS(=O)(=O)c1cccs1 | . | -6.1 | 43.0* | -18.2 | 3.2 | -1.9
COc1ccc(S(=O)(=O)Nc2ccc3c(c2)CC(=O)N([C@H](C)CO)C[C@H](C)[C@@H](CN(C)Cc2ccc(C(F)(F)F)cc2)O3)cc1 | 2.0 | 25.9* | -0.5 | . | . | .
COc1cc(-c2cc(-c3ccc(F)cc3)nc(N)c2C#N)ccc1O | . | -0.4 | 43.1* | -4.4 | 4.8 | 0.2
Cn1cnc(S(=O)(=O)N[C@@H]2CC[C@H](CC(=O)Nc3ccccc3)O[C@H]2CO)c1 | 6.3 | -7.7 | -0.2 | . | . | .
Fc1ccc(NC(=S)NCCN2CCOCC2)c(F)c1F | . | 0.8 | 43.1* | -13.0 | -2.0 | 0.9
CC(C)(C)c1ccc(OCC(O)CN2CCCC2)cc1 (configuration not stated) | -3.0 | -30.4 | 0.1 | 6.4 | 1.0 | 1.9
CC(C)NC(=O)N(C)C[C@H]1OCCCC[C@@H](C)Oc2ccc(NC(=O)Nc3ccc4c(c3)OCO4)cc2C(=O)N([C@@H](C)CO)C[C@H]1C | -2.8 | -3.6 | -0.4 | . | . | .
CO[C@H]1CN(C)C(=O)c2ccc(NC(=O)C3CCCCC3)cc2OC[C@@H](C)N(C)C[C@H]1C | 1.1 | -3.3 | -0.2 | . | . | .
COc1ccccc1-c1ccc2c(c1)O[C@H](CN(C)S(=O)(=O)c1ccc(F)cc1)[C@H](C)CN([C@H](C)CO)S2(=O)=O | 4.9 | 26.0* | 0.1 | . | . | .
Cn1c(C(=O)N2CCN(c3ccc([N+](=O)[O-])cc3)CC2)cc2c(=O)[nH]c3ccccc3c21 | 5.9 | 0.9 | 43.7* | 10.0 | 22.9* | 1.9
C[C@@H]1CN([C@@H](C)CO)C(=O)Cc2cc(NC(=O)c3ccncc3)ccc2O[C@@H]1CN(C)S(=O)(=O)c1ccc(F)cc1 | 0.0 | 0.6 | -0.1 | . | . | .
SMILES | PglD inh | SIRT5 inh | FGF22 binding | PvdQ inh | dFosB act | CDK5 p35 inh
C#CCOCCOCCOCCNc1nc(N2CCOCC2)nc(N2CCN(C(=O)[C@H](CCCN=C(N)N)n3cc(C(N)[C@@H](C)CC)nn3)CC2)n1 (some centres not stated) | -4.2 | . | 15.3* | -10.5 | -0.2 | -0.2
COc1ccccc1C(O)c1ncc(-c2cccc3ccccc23)[nH]1 (configuration not stated) | 4.3 | . | 43.2* | . | . | .
CCCC#Cc1ccc2c(c1)O[C@H](CN(C)CCC)[C@H](C)CN([C@H](C)CO)S2(=O)=O | -1.8 | 4.5 | -0.3 | . | . | .
O=C(C[C@H]1C[C@H]2c3cc(NS(=O)(=O)c4ccc(F)cc4)ccc3O[C@H]2[C@H](CO)O1)NCc1ccc(-c2ccccc2)cc1 | 1.3 | 17.9* | . | . | . | .
CCOC(=O)C(=O)Cc1nc(OCc2ccccc2)cc(OCc2ccccc2)n1 | -0.8 | . | 43.0* | 12.4 | -13.1 | 7.8
N#C/C(=C\c1cccnc1)C(=O)Nc1ccc(C(=O)O)cc1 | . | 1.1 | 43.5* | 1.3 | -4.4 | 0.7
O=C(Cc1ccc(Cl)cc1)SCc1ccccc1 | 3.9 | 4.2 | 43.7* | -10.3 | -1.6 | -0.9
CCCCN1C(=O)C(CC(=O)NCCCN(C)C)CC(C(=O)N(C(C)C)C(C)C)=C1C (configuration not stated) | . | . | 0.1 | . | . | .
C[C@H]1CN([C@@H](C)CO)S(=O)(=O)c2ccc(C#CC(C)(C)O)cc2O[C@H]1CN(C)Cc1ccc(-c2ccccc2)cc1 | -2.7 | 23.3* | -0.5 | . | . | .
COc1ccc(S(=O)(=O)Nc2ccc3c(c2)C(=O)N([C@@H](C)CO)C[C@H](C)[C@H](CN(C)S(=O)(=O)c2cccs2)OCCCC[C@H](C)O3)cc1 | 0.2 | 15.3* | -0.4 | . | . | .
COc1ccc(C(=O)NNC(=O)c2cccc3ccccc23)cc1 | -2.5 | . | 43.7* | 10.7 | -2.9 | 5.6
CNc1ccccc1C(C)(C)c1cc(-c2cccc(Br)c2)no1 | 5.8 | -2.4 | 43.3* | -5.5 | ? | 1.0
CCN(CC)Cc1cc(Nc2c3ccccc3nc3c4ccccc4n(C)c23)cc(CN(CC)CC)c1O | . | -0.1 | -0.7 | 3.4 | 65.6* | 0.6
Cc1ccc(S(=O)(=O)N(C)C[C@H]2OCCCC[C@H](C)Oc3ccc(N(C)C)cc3C(=O)N([C@@H](C)CO)C[C@@H]2C)cc1 | 9.9 | 2.3 | -1.6 | . | . | .
COc1ccc(C(=O)NCCNc2ccc([N+](=O)[O-])cc2)cc1 | . | 2.2 | 67.2* | 7.5 | -5.8 | -0.5
CC(=O)NC(CC(=O)N1CCN(C(C)=O)CC1)c1ccccc1 (configuration not stated) | 2.5 | 24.6* | -0.1 | 4.2 | -3.6 | 0.8
Cc1ccnc(NC(=O)c2ccc(Cl)cc2Cl)n1 | . | -8.4 | 43.1* | . | . | .
O=C(CSc1nnc(Cn2cnc3ccccc32)o1)Nc1cccc2ccccc12 | 0.2 | . | . | -10.5 | -10.8 | 2.2
